According to paper PMC7862700, “An all-to-all approach to the identification of sequence-specific readers for epigenetic DNA modifications on cytosine”:

Tests used:
Experiment in all cases: DAPPL (digital affinity profiling via proximity ligation, sequencing); 10 mM Tris-HCl pH 7.5, 50 mM NaCl, 1 mM DTT, 4% glycerol, room temperature, 30 min; GST-TFs on glutathione beads, 16-mer random dsDNA library, 0.1% formaldehyde crosslink after washing; high values mean tight binding
Conditions in all cases: protein: recombinant; tags: N-terminal GST; dsDNA, one strand shown
FLI1 = target: T1, FLI1 (Homo sapiens, UniProt Q01543 1-452)
T1 sequence: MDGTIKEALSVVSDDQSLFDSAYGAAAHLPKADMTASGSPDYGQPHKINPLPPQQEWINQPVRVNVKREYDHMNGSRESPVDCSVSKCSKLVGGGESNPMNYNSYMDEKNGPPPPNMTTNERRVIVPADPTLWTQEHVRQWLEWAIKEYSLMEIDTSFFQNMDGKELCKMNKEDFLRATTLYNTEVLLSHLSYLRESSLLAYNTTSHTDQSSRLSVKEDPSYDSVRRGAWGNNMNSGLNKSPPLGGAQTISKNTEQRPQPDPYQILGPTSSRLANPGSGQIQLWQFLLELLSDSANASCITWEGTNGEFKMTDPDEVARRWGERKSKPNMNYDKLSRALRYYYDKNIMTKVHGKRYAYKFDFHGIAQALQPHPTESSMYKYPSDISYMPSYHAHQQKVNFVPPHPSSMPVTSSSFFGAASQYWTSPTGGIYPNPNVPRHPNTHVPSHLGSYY
Outline: (§1)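 Pools were built from human transcription factors expressed in yeast as GST fusions, captured on glutathione beads and DNA-barcoded, along with a tag-only sample. Incubation with 200 nmole of a 16-mer random double-stranded DNA library lasted 30 min at room temperature in Tris/NaCl/DTT/glycerol buffer, and was followed by washing, 0.1% formaldehyde crosslinking, proximity ligation, PCR amplification and Illumina NextSeq500 sequencing. Binding signal is the quotient of each hexamer's read frequency for a factor and its frequency for the tag-only sample.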

ELK1 = target: T2, ELK1 (Homo sapiens, UniProt P19419 1-428)
T2 sequence: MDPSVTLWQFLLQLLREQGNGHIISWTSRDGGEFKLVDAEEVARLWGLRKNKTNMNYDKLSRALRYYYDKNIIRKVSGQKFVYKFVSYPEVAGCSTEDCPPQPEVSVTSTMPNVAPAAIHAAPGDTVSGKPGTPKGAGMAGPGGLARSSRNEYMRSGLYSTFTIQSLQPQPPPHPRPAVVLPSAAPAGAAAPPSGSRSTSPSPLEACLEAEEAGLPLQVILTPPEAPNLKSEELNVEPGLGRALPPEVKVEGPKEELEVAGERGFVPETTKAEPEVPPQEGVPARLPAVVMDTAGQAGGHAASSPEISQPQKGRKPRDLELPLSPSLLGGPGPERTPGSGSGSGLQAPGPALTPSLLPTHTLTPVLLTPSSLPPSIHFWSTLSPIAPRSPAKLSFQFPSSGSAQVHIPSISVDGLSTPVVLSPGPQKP
Outline: as §1

GABPA = target: T3, GABPA (Homo sapiens, UniProt Q06546 1-454)
T3 sequence: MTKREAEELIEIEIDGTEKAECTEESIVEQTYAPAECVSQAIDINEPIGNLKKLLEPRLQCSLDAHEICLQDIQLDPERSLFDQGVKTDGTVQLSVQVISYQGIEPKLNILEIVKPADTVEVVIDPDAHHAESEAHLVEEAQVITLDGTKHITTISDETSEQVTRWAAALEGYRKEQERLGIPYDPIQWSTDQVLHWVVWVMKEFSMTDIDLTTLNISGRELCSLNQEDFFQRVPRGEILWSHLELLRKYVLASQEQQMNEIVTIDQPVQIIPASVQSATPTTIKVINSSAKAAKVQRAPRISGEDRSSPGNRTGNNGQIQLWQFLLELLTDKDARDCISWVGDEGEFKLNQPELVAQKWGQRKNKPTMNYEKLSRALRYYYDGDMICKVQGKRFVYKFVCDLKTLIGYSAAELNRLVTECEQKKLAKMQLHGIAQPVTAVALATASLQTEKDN
Outline: as §1

ERG = target: T4, ERG (Homo sapiens, UniProt P11308 1-479)
T4 sequence: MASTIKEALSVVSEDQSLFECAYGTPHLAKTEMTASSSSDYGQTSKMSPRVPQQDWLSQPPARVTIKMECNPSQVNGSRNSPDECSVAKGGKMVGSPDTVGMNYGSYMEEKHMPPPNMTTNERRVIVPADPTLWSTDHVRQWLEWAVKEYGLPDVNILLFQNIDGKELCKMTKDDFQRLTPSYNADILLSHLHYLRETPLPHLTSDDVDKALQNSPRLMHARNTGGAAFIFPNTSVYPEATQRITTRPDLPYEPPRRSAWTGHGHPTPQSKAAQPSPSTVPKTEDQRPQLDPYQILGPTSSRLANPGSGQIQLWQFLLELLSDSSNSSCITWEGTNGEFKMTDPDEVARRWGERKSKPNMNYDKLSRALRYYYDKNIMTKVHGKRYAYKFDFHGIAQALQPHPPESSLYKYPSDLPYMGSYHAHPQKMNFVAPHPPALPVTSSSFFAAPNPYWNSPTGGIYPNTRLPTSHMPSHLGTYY
Outline: as §1

ELF1 = ELF1 (Homo sapiens, UniProt P32519 1-619)
Outline: as §1

EHF = target: T5, EHF (Homo sapiens, UniProt Q9NZC4 1-300)
T5 sequence: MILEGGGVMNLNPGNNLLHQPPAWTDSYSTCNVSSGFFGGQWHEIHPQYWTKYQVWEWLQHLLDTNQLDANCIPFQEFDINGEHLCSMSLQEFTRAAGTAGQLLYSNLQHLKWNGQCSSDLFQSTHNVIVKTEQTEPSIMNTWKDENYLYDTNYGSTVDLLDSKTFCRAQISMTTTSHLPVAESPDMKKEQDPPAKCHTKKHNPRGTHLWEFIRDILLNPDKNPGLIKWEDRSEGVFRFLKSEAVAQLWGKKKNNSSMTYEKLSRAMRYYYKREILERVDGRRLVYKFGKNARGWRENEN
Outline: as §1

SPI1 = SPI1 (Homo sapiens, UniProt P17947 1-270)
Outline: as §1

SPIB = SPIB (Homo sapiens, UniProt Q01892 1-262)
Outline: as §1

ELK3 = target: T6, ELK3 (Homo sapiens, UniProt P41970 1-407)
T6 sequence: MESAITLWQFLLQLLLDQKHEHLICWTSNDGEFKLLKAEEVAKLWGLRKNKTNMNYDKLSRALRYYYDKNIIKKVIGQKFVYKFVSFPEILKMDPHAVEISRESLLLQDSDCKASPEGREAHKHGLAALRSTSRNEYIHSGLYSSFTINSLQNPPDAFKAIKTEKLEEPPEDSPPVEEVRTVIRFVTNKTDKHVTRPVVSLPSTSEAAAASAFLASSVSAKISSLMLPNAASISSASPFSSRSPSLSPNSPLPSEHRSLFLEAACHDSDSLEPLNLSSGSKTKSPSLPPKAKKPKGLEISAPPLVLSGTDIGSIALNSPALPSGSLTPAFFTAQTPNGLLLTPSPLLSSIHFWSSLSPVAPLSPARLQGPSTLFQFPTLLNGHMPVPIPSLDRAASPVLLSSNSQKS
Outline: as §1

Chain of ELF1 (P32519 whole entry): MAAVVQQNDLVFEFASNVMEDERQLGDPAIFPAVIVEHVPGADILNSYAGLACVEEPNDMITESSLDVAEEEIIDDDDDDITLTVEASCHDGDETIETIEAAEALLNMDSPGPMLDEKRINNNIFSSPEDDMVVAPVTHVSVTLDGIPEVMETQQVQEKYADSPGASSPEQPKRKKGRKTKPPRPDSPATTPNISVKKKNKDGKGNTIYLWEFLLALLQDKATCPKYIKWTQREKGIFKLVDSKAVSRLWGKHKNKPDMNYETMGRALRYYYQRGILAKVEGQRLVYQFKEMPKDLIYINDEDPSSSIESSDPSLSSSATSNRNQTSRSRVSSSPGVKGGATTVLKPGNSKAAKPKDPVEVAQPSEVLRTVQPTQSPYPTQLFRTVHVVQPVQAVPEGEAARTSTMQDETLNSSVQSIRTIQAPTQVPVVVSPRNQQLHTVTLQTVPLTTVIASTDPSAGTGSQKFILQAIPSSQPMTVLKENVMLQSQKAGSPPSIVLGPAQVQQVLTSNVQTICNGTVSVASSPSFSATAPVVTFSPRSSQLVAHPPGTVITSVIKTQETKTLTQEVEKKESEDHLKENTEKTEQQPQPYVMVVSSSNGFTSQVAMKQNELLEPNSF
Chain of SPIB (Q01892 whole entry): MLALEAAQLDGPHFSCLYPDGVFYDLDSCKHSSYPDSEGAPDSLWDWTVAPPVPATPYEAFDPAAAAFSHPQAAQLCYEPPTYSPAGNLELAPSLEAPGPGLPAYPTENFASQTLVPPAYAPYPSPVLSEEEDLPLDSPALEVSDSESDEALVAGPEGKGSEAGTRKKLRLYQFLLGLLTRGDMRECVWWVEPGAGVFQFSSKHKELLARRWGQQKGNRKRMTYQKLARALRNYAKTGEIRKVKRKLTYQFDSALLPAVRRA

Sequence	binding signal (FLI1)	binding signal (ELK1)	binding signal (GABPA)	binding signal (ERG)	binding signal (ELF1)	binding signal (EHF)	binding signal (SPI1)	binding signal (SPIB)	binding signal (ELK3)
CATTAT	1.19 fold enrichment (6-mer frequency, TF over GST control)	1.13 fold enrichment (6-mer frequency, TF over GST control)	1.06 fold enrichment (6-mer frequency, TF over GST control)	1.15 fold enrichment (6-mer frequency, TF over GST control)	1.16 fold enrichment (6-mer frequency, TF over GST control)	1.18 fold enrichment (6-mer frequency, TF over GST control)	1.11 fold enrichment (6-mer frequency, TF over GST control)	1.18 fold enrichment (6-mer frequency, TF over GST control)	1.13 fold enrichment (6-mer frequency, TF over GST control)
AACTAT	1.37 fold enrichment (6-mer frequency, TF over GST control)	1.36 fold enrichment (6-mer frequency, TF over GST control)	1.38 fold enrichment (6-mer frequency, TF over GST control)	1.36 fold enrichment (6-mer frequency, TF over GST control)	1.29 fold enrichment (6-mer frequency, TF over GST control)	1.36 fold enrichment (6-mer frequency, TF over GST control)	1.33 fold enrichment (6-mer frequency, TF over GST control)	1.29 fold enrichment (6-mer frequency, TF over GST control)	1.36 fold enrichment (6-mer frequency, TF over GST control)
ACCCAC	1.28 fold enrichment (6-mer frequency, TF over GST control)	1.24 fold enrichment (6-mer frequency, TF over GST control)	1.35 fold enrichment (6-mer frequency, TF over GST control)	1.1 fold enrichment (6-mer frequency, TF over GST control)	1.13 fold enrichment (6-mer frequency, TF over GST control)	1.21 fold enrichment (6-mer frequency, TF over GST control)	1.18 fold enrichment (6-mer frequency, TF over GST control)	1.07 fold enrichment (6-mer frequency, TF over GST control)	1.24 fold enrichment (6-mer frequency, TF over GST control)
GTCACA	1.11 fold enrichment (6-mer frequency, TF over GST control)	1.1 fold enrichment (6-mer frequency, TF over GST control)	1.12 fold enrichment (6-mer frequency, TF over GST control)	1.13 fold enrichment (6-mer frequency, TF over GST control)	1.17 fold enrichment (6-mer frequency, TF over GST control)	1.07 fold enrichment (6-mer frequency, TF over GST control)	1.13 fold enrichment (6-mer frequency, TF over GST control)	1.07 fold enrichment (6-mer frequency, TF over GST control)	1.04 fold enrichment (6-mer frequency, TF over GST control)
AGTATC	1.09 fold enrichment (6-mer frequency, TF over GST control)	1.13 fold enrichment (6-mer frequency, TF over GST control)	1.11 fold enrichment (6-mer frequency, TF over GST control)	1.08 fold enrichment (6-mer frequency, TF over GST control)	1.13 fold enrichment (6-mer frequency, TF over GST control)	1.19 fold enrichment (6-mer frequency, TF over GST control)	1.13 fold enrichment (6-mer frequency, TF over GST control)	1.2 fold enrichment (6-mer frequency, TF over GST control)	1.17 fold enrichment (6-mer frequency, TF over GST control)
GCTACG	1.29 fold enrichment (6-mer frequency, TF over GST control)	1.22 fold enrichment (6-mer frequency, TF over GST control)	1.11 fold enrichment (6-mer frequency, TF over GST control)	1.11 fold enrichment (6-mer frequency, TF over GST control)	1.17 fold enrichment (6-mer frequency, TF over GST control)	1.19 fold enrichment (6-mer frequency, TF over GST control)	1.04 fold enrichment (6-mer frequency, TF over GST control)	1.16 fold enrichment (6-mer frequency, TF over GST control)	1.26 fold enrichment (6-mer frequency, TF over GST control)
AACGAC	1.14 fold enrichment (6-mer frequency, TF over GST control)	1.19 fold enrichment (6-mer frequency, TF over GST control)	1.18 fold enrichment (6-mer frequency, TF over GST control)	1.14 fold enrichment (6-mer frequency, TF over GST control)	1.09 fold enrichment (6-mer frequency, TF over GST control)	1.1 fold enrichment (6-mer frequency, TF over GST control)	1.12 fold enrichment (6-mer frequency, TF over GST control)	1.04 fold enrichment (6-mer frequency, TF over GST control)	1.06 fold enrichment (6-mer frequency, TF over GST control)
